Only some compounds are listed: those with a hit (about 2% of all), similar ones and a draw of the others.
CHT allo act = human CHT allosteric activation; B-score at 10 µM; AID 488977; Q9GZV3; hit rate 0.49% among 310,000; CHT-expressing cells, membrane potential dye, choline EC20; hits give high values; LV-AA mutant CHT in HEK293 cells;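 active = initial fluorescence not abnormally high and integrated response B-score, plate-corrected, over 3 SD above library mean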
Target sequence (Q9GZV3 whole entry, looked up): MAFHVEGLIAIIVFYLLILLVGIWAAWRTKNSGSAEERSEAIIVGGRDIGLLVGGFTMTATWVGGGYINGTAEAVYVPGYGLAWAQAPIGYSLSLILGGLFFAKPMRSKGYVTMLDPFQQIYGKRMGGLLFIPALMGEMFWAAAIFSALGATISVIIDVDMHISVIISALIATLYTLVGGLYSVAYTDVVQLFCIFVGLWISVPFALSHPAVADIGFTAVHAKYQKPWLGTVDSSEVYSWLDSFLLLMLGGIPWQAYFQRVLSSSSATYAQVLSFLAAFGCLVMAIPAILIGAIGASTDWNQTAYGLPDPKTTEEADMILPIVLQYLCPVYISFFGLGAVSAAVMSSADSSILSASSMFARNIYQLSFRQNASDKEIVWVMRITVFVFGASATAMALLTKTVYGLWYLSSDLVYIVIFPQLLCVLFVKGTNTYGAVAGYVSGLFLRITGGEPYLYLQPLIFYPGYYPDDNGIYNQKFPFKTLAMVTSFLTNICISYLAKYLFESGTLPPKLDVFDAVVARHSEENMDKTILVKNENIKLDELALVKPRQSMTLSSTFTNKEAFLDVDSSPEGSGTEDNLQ
EP2 modulator = EP2 receptor (human) modulation | P43116 | EP2-expressing cells, cAMP HTRF FRET, PGE2 co-stimulation | induction, % at 25 µM | hit rate 0.83% among 260,000;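 active = compounds whose cAMP rise, as percent of the full-agonist control response, exceeds 60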;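 note: rat C6 glioma line stably carrying human EP2 under a CMV promoter; the protocol text gives 20 µM as final concentration; 100% = response of wells given 1 µM PGE2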
EP2 antag = blocks the human prostaglandin E2 receptor EP2. hit rate 0.52% among 260,000. P43116. inhibition, % at 25 µM. C6 glioma cells expressing human EP2, cAMP TR-FRET; cells stimulated with saturating PGE2;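 active = percent inhibition above 40 after rounding to a whole number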;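 note: rat C6 glioma host cells with rolipram phosphodiesterase inhibitor present; the protocol text gives 20 µM as final concentration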
CHT inh = human CHT choline transport inhibition. Q9GZV3. CHT-expressing cells, membrane potential dye, choline response; hits give low values. B-score at 10 µM. hit rate 0.86% among 310,000. AID 488975;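 active = B-score over 3 SD under the library average, and starting fluorescence ratio not unusually high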;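 note: choline stimulus applied at its EC90 after an EC20 pre-addition; B-score computed on integrated fluorescence ratio after choline addition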
* marks the source's active call; other numbers are inactive results; i = inactive; . = no result given; ! = a repeat was not active.

SMILES | CHT allo act | EP2 modulator | EP2 antag | CHT inh
COc1cc(CNCc2cc3c(C)nn(-c4ccc(F)cc4)c3[nH]c2=O)cc(OC)c1 | . | -46.8 | 12.2 | .
O=C(Nc1ccc(F)cc1)N1CCCC1c1nc(-c2ccncc2)n[nH]1 (stereo unspecified) | . | 22.4 | . | .
O=C(NC1CCCCC1)C(c1ccco1)N(Cc1ccc2c(c1)OCO2)C(=O)Cc1cccs1 (stereo unspecified) | . | 87.0* | 9.7 | .
Cc1ccccc1C(=O)N1CCc2cc(-c3nc(NC(=O)Cc4ccc5c(c4)OCO5)sc3C)ccc21 | i | 14.2 | 8.5 | i
COc1cc(C)cc2c(-c3c(O)cc(O)c4c3C[C@H](C)N[C@@H]4C)cc(-c3cc(-c4c(O)cc(O)c5c4C[C@H](C)N[C@@H]5C)c4cc(C)cc(OC)c4c3O)c(O)c12 | . | -11.8 | 41.1* | .
Cc1cc(NC(=O)c2ccc([N+](=O)[O-])o2)ccc1NC(=O)c1ccco1 | . | -93.0 | 63.7* | .
O=C(/C(=C/O)N=Nc1ccccc1)c1ccncc1 | i | -9.5 | 8.8 | i
CCOC(=O)c1c(CCl)nc2ccccc2c1-c1ccccc1 | i | 87.2* | 6.3 | i
CN(C)CCCN1c2ccccc2Sc2ccccc21 | i | -19.3 | 11.7 | i
Cc1ccccc1S(=O)(=O)c1c(C)cc(C)n(C)c1=O | i | -3.8 | -1.3 | i
O=S(=O)(NCC1CCCO1)c1ccc(S(=O)(=O)N(Cc2cccs2)C2CC2)cc1 (stereo unspecified) | . | -66.1 | 8.9 | .
COc1ccc2c(c1)Cc1cc(N=[N+]([O-])c3ccc4c(c3)Cc3cc(OC)ccc3-4)ccc1-2 | . | -79.8 | 113.6* | .
CC1(C)Cc2nc3sc4c(SCC(=O)NCc5ccccc5)ncnc4c3cc2CO1 | i | 63.2* | 24.2 | i
COc1ccc(C(NC(=O)c2oc3c(C)cccc3c2C)c2ccncc2)cc1 (stereo unspecified) | . | 10.6 | 8.7 | .
CC(C)(C)c1ccc(C(=O)NC(=S)NNC(=O)COc2ccccc2)cc1 | i | . | . | -5.14*
CCOC(=O)c1c(C)nc2c(c1-c1ccccc1)C(=O)c1ccccc1-2 | i | 61.1* | 5.5 | i
Cc1cccc2cc(CN(CCO)C(=S)NCc3ccccc3)c(=O)[nH]c12 | . | -43.1 | 11.4 | .
NS(=O)(=O)c1ccc(CCNC(=O)CSc2nc3ccsc3c(=O)n2C2CC2)cc1 | i | -5.0 | 4.4 | i
COc1ccc(OC)c(C2NC(=O)C(O)=C2C(C)=O)c1 (stereo unspecified) | . | -40.9 | 10.9 | .
COc1ccc(/C=N/Nc2ccc(C(=O)O)cc2)c(OC)c1OC | i | . | . | i
Clc1ccc(C[n+]2cc(-c3ccccc3)n3c2CCCCC3)c(Cl)c1 | i | -26.0 | 5.8 | i
CC(=O)Nc1cc(C(F)(F)F)ccc1Oc1cccc(Br)c1 | i | -12.3 | 14.8 | i
O=C(CSc1ncnc2sc3c(c12)CCC3)N1CCCCCC1 | . | -53.6 | 10.8 | .
CCCCCCCc1nc2c(=O)n(C)c3ccccc3c2o1 | i | 69.7* | 6.9 | i
CCN(CC)CCCNc1nc(SC)nc2sc3c(c12)CCN(C)C3 | 7.1* | . | . | i
SMILES | CHT allo act | EP2 modulator | EP2 antag | CHT inh
COCCNc1c(-c2cc3cc(C)cc(C)c3[nH]c2=O)nc2cccc(C)n12 | . | -13.1 | 12.8 | .
Cc1ccc(CN2CCSc3ccc(C(=O)NCc4ccccn4)cc32)cc1 | i | 61.2* | 8.8 | i
Fc1cccc(Oc2nc3ccccc3n3cccc23)c1 | i | 61.5* | 14.2 | i
N#CC(C#N)=C1C=CC=CN1/C(=C\c1ccccc1Cl)C(=O)c1ccccc1 | i | -29.6 | 24.4 | i
CN(C)c1ccc(/C=N/O)cc1 | i | 5.6 | 6.1 | i
Nc1nc(-c2ccccc2)c(-c2ccccc2)c(-c2nc(N)nc(-c3ccccc3)c2-c2ccccc2)n1 | . | 13.0 | 47.8* | .
Cc1cccc(C)c1NC(=O)C1CCCO1 (stereo unspecified) | . | -4.5 | 14.6 | .
CCCCc1nc2cc(C(=O)N3CCN(c4cnccn4)CC3)ccc2o1 | i | . | . | -9.68*
CC(=O)NC(CC(=O)OCC(=O)c1c(N)n(C)c(=O)n(C)c1=O)c1ccccc1 (stereo unspecified) | i | -7.5 | 6.8 | i
Cc1nc(Sc2ccccc2)c(C#N)c(C)c1[N+](=O)[O-] | i | 61.0* | 6.7 | i
Cc1nnc(NCCc2ccccc2)n(N)c1=O | i | 4.1 | 6.7 | i
COc1ccc(C2CC(=O)C3=C(C2)NC(C)=C(C(=O)OC2CCCC2)C3c2ccc(C)o2)cc1OC (stereo unspecified) | . | -6.2 | 40.0* | .
CC1CCCN(C(=O)CN2CCC(c3ccc4c(c3)OCO4)CC2)C1 (stereo unspecified) | . | -34.3 | 5.7 | .
Cc1ccc2cc(CN(Cc3cccs3)C(=O)NC3CCCCC3)c3nnnn3c2c1 | . | 57.4 | 7.7 | .
COc1ccc(C(=O)Nc2ccc3oc(=O)ccc3c2)cc1Cl | . | -30.1 | 7.1 | .
CCOC(=O)C(NC(=O)c1cc(-c2ccc(OC)c(OC)c2)oc1C)C(C)C (stereo unspecified) | . | -26.5 | 7.6 | .
CCn1c2cc(C)oc2c2cnn(Cc3ccccc3C(F)(F)F)c(=O)c21 | . | 81.2* | . | .
CCN1CCN(c2c(Cl)cccc2NC(=O)c2ccc([N+](=O)[O-])o2)CC1 | 7.06* | . | . | i
CCCCn1c(-c2nonc2N)nc2ccccc21 | i | 53.6 | 6.7 | i
Cc1cc(/C=N/NC(=O)c2ccccc2F)c(C)n1-c1ccccc1 | i | -76.3 | 6.2 | -6.33*
O=C1C=CC(=O)N1CCNc1ncc(C(F)(F)F)cc1Cl | . | -49.8 | 100.8* | .
COc1ccc(NC(=O)/C=C/C(=O)O)c(OC)c1 | i | 74.6* | 3.3 | i
COc1ccc2c(c1)CCc1c(-c3noc4c3CCc3cc(OC)ccc3-4)noc1-2 | . | -6.5 | 45.0* | .
Clc1nc(CN2CCOCC2)nc2sc3c(c12)CCC3 | i | -1.2 | 8.3 | i
COC(=O)/C(=C(/F)Sc1cc(C)c(O)c(C)c1)C(F)(F)F | i | -20.4 | 99.0* | i
SMILES | CHT allo act | EP2 modulator | EP2 antag | CHT inh
NC(=O)NC(=O)CSc1nc2sc(-c3ccccc3)cc2c(=O)n1-c1ccccc1 | i | 64.5* | 3.4 | i
Cc1ccccc1C(=O)N1CCN(c2ccc(NC(=O)c3ccc([N+](=O)[O-])o3)cc2)CC1 | i | -154.0 | 130.3* | i
O=C(CCN1Cc2ccccc2C1=O)NCCN1CCc2ccccc21 | . | -81.5 | 8.7 | .
CCc1ccc2[nH]c(=O)c(CN(Cc3ccc(C)cc3)C(CC)c3nnnn3C3CCCCC3)cc2c1 (stereo unspecified) | . | 45.1 | 2.8 | .
CC(C)c1cc(C(F)(F)F)nc(NNc2nc(C(C)C)cc(C(F)(F)F)n2)n1 | . | 42.3 | 47.9* | .
COc1ccc(Cn2nnnc2C(c2cc3c(C)ccc(C)c3[nH]c2=O)N2CCCCC2)cc1 (stereo unspecified) | . | -22.0 | 10.0 | .
COc1cc(C(=O)Nc2ccc3c(c2)C(=O)c2ccccc2C3=O)cc(OC)c1OC | i | 2.0 | 3.5 | i
COc1ccc(Cn2cnc3c(N)c(C)c(C)cc32)cc1 | i | 2.0 | 5.8 | i
COc1cc(/C=C2/C(=N)N3C(SC)=NSC3=NC2=O)ccc1OC(=O)c1ccco1 | i | . | . | -6.48*
N#C/C(=C(/O)CCl)c1nc2c(s1)CCc1ccccc1-2 | i | . | . | -10.3*
